# Results from PubChem BioAssay AID1259422 (The Scripps Research Institute Molecular Screening Center, 2018).
# The campaign covered roughly 640,000 compounds. About 9,300 (1.5%) were called active. Many of the other results were omitted from the sample, so actives are more common in it than they were. A number with no mark means an inactive call. Rule as the data show it: active = inhibition above about 32%; inactive = the rest.
# Test: TEAD-YAP interaction inhibition, primary screen, TEAD-YAP interaction inhibitor project, luminescence, HEK-TIYL cells (AID 1259422);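 also: 0% = median of test compound wells and 100% = reference inhibitor wells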
# Conditions: TEAD-Gal4/YAP UAS-luciferase luminescence, at 9.12 µM, active compounds read high
row,SMILES,inhibition
1,COc1ccc(/C=C2/C(=N)N3C(=NC2=O)SN=C3S(=O)(=O)C(C)C)cc1OC,-1.31%
2,O=C1C=C(Nc2ccc(O)cc2)c2ccccc2C1=O,93.2% (active)
3,Cc1cc(C)c(NC(=O)c2c(Cl)nc(C)c(Cl)c2C)c(C)c1,-2.91%
4,CCNc1nc(NCCCN2CCCC2=O)c2ncn(-c3ccccc3)c2n1,4.42%
5,COc1ccc(-c2noc(CN(Cc3ccccc3)CC3CC3)n2)c(OC)c1OC,-11.8%
6,O=c1cnn(C2OC(CO)C(O)C2O)c(=O)[nH]1 (centres undefined),74.7% (active)
7,CCCCN(CC)CCNC(=O)CCNC(=O)Cn1cnc2sc3c(c2c1=O)CCCC3,-4.71%
8,COc1ccc(NC(=O)CSc2nc3c(sc(=S)n3-c3ccccc3F)c(=O)n2-c2ccc(F)cc2)c(OC)c1,15.7%
9,Clc1ccccc1OCc1nn2c(Cc3ccccc3)nnc2s1,-7.7%
10,CCOC(=O)Cn1c(=O)c2c(nc3n2CC(C)CN3c2ccccc2C)n(C)c1=O (centres undefined),2.64%
11,O=C1NC2(CCN(C(=O)c3cccc4cccnc34)CC2)Nc2ccc(Cl)cc21,77.2% (active)
12,CC1(C)CC(=O)C(N=Nc2cc(C(N)=O)c(Cl)cc2Cl)=C(O)C1,-1.09%
13,CCN(CC)C(=O)C1CCCN(c2nc(NC3CC3)c3ncn(-c4ccccc4)c3n2)C1 (centres undefined),9.83%
14,CCOc1ccc(NC(=O)c2ccc(Br)c(S(=O)(=O)N3CCCC3)c2)cc1,35.5% (active)
15,COC(=O)c1ccc(C(=O)NCC2CCC3(CCN(Cc4ccccn4)CC3)O2)cc1 (centres undefined),9.59%
16,CC(=O)Nc1nc2cc([N+](=O)[O-])c(C)cc2s1,-21.7%
17,O=C(Nc1cccc(O)c1)c1cccnc1,24.2%
18,C=CCn1c(SCC(=O)c2ccc(OC)c(C)c2)nnc1-c1ccncc1,4.75%
19,O=C(CNC(=O)c1ccc(Br)o1)OCC(=O)c1ccc(Br)cc1,4.37%
20,O=C(NC(=O)c1cccc(F)c1)OC1CCS(=O)(=O)C1 (centres undefined),-5.15%

row,SMILES,inhibition
1,COC(=O)c1cnn2c(C(F)(F)F)cc(-c3ccc(Br)cc3)nc12,13.7%
2,CCCCSc1nnc(NC(=O)C2CC2)s1,-17.5%
3,CN(C)c1cc(F)cc(-c2ccnc(Nc3ccc(-n4cnc(N5CCOCC5)n4)cc3)n2)c1,-6.66%
4,CNC(=O)c1ccccc1Nc1ccnc(Nc2ccc(N3CCOCC3)cc2)c1,8.21%
5,O=S(=O)(c1ccc(Cl)c(C(F)(F)F)c1)N1CCNCC1,3.58%
6,Cc1ccc(Nc2nc(-c3cccs3)cs2)cc1,64.2% (active)
7,CCC(=O)N1c2ccccc2C2=C(SC(C(=O)OC)=C(C(=O)OC)C23SC(C(=O)OC)=C(C(=O)OC)S3)C1(C)C,3.65%
8,CCc1ccccc1N(CC(=O)Nc1cc(Cl)ccc1C)S(C)(=O)=O,1.56%
9,O=C(Nc1ccccc1C(F)(F)F)c1cc(S(=O)(=O)NC2CCCC2)ccc1F,1.13%
10,O=C1NC2(CCN(C(=O)C3CCN3C3CCCCC3)CC2)Nc2ccccc21 (centres undefined),7.24%
11,CCCN1C(=O)c2ccccc2NC1c1ccc(O)c(OC)c1 (centres undefined),45.1% (active)
12,COc1ccc(S(=O)(=O)Nc2ccc3oc(C)c(C(C)=O)c3c2)cc1,54.7% (active)
13,Cc1cc(C)nc(NS(=O)(=O)c2ccc(N/C=C\C(=O)c3cccs3)cc2)n1,49.6% (active)
14,COc1cc(C(=O)Nc2ncc(Cc3ccccc3Cl)s2)cc(OC)c1OC,57.5% (active)
15,CC(=O)Nc1ccc(NC(=O)C(=O)NCc2ccc(F)cc2)cc1,0.35%
16,Cc1ccccc1C1=NN2C(=N)/C(=C/c3c(C)nn(-c4ccccc4)c3Cl)C(=O)N=C2S1,-14.8%
17,CCOc1ccc(C(NC(=O)c2cc(OC)c(OC)c(OC)c2)c2cc(Cl)c3cccnc3c2O)cc1 (centres undefined),9.91%
18,CC(=O)Nc1ccc(Nc2nc(-c3ccc(C(N)=O)cc3)nc3nc[nH]c23)cc1,5.81%
19,Clc1ccc(-c2cc(NCCCn3ccnc3)ncn2)cc1,-76.3%
20,O=C(NNS(=O)(=O)c1cccc(Cl)c1Cl)C12CC3CC(CC(C3)C1)C2,-2.41%

row,SMILES,inhibition
1,Fc1ccc(Nc2ncnc3c2cnn3-c2ccccc2)cc1,-36.2%
2,Cc1ccc(/C=N/NC(=O)c2cccc(F)c2)c(O)c1,-36.3%
3,COc1ccc(-c2cc(C(=O)N3CCCCC3)no2)cc1,6.05%
4,COc1ccc(C2=NOC(C(=O)NCc3ccco3)C2)cc1OC (centres undefined),46.8% (active)
5,Nc1c(C(=O)N2CCCCC2)sc2nc3c(cc12)CCC3,-59.9%
6,COc1ccccc1NC(=O)C1=C(C)Nc2nc3ccccc3n2C1c1cccs1 (centres undefined),46.5% (active)
7,Cc1ccc(-c2cncc(-c3cc(NCc4ccco4)nc(C)n3)c2)cc1,-4.33%
8,CN1C(=O)C(O)=C(c2ccccc2)S1(=O)=O,5.68%
9,CN1CCN(c2cc(NCCCC(=O)O)c3c4c(onc24)-c2ccccc2C3=O)CC1,11.3%
10,Clc1cc2nc3[nH]c4ccccc4c3nc2cc1Cl,-25.4%
11,COc1ccc(-c2nnc(SCC(=O)NC(=O)NCc3ccco3)o2)cc1OC,12.3%
12,c1cc(Nc2nc(Nc3ccc(N4CCOCC4)cc3)c3ncn(-c4ccsc4)c3n2)ccn1,-4.11%
13,CCSCCOC(=O)C1=C(C)NC2=C(C(=O)CC(c3ccccc3)C2)C1c1ccccc1 (centres undefined),7.09%
14,COc1ccc(-c2cnnc(N(C)Cc3cnn(C)c3)n2)cc1,36.4% (active)
15,COc1ccc(NC(=O)C2C3C=CC4(O3)C2C(=O)N(CCC(C)C)C4C(=O)NC2CCCCC2)cc1 (centres undefined),6.81%
16,CCCNC1=C(c2ccc(OC)cc2)C(=O)c2ccccc21,-14.6%
17,CCOC(=O)c1c(NC(=O)C(C)Sc2nnc(CNC(=O)c3ccc(Cl)cc3Cl)n2C)sc2c1CCCC2 (centres undefined),5.37%
18,O=C(CSc1cccc[n+]1[O-])Nc1nc2ccccc2s1,3.26%
19,COCCC(=O)NC(C)c1nnc2n1CCN(Cc1ccc(C)cc1)CC2 (centres undefined),10.5%
